According to PubChem BioAssay:
Potency and affinity values are given separately. A number with no mark means an inactive call.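 How the source made its calls: active means a fitted half-maximal concentration no higher than twice the top valid tested dose, with signal falling as cells die; inconclusive means flat curve between -70% and -30%, or poor fit; inactive means the rest, including signal rising instead of falling.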

Assay: HeLa cell cytotoxicity, dose response, cytotoxicity control, ATP luminescence, cherry-pick samples (AID 687004);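 further: 0% = neutral control median and -100% = staurosporine 10 µM control median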
Conditions: HeLa viability, ATP luminescence (CellTiter-Glo), 48 h; series mostly up to 26 µM; activity change, negative = cytotoxicity: at the top concentration

Going from `CN(C)CCCn1c(=O)n(C2CCCCC2)c(=O)c2c3c(sc21)CCCCC3` to `C#CCN(C(=O)c1ccc(OC2CCN(C(=O)CCOC)CC2)cc1)C1CCCCC1`, the “activity change, negative = cytotoxicity” value rises from -1.08% to 21.9%.

First: Cc1ccc(/C=C2\SC(=S)N(NS(=O)(=O)c3ccc(C)cc3)C2=O)cc1
Second: COC(=O)C1=C(C)N(Cc2ccc(F)cc2)C(=S)NC1c1cccc(OC)c1 (stereo unspecified)
The “activity change, negative = cytotoxicity” value of the first is lower: 3.22% for the first, 33.4% for the second.

Going from `Cc1ccc(C(=O)NC(=S)Nc2cccc(NC(=O)c3ccccc3)c2)cc1[N+](=O)[O-]` to `O=C(NC(=S)Nc1ccc(N2CCOCC2)cc1)c1cccc([N+](=O)[O-])c1`, the “activity change, negative = cytotoxicity” value falls from 7.94% to -2.26%.

Going from `CC(=O)N[C@H]1CC[C@@H](CCNC(=O)C2CCC2)O[C@H]1CO` to `O=C(CN1CCOCC1)N[C@@H]1CC[C@@H](CCNC(=O)C2CCC2)O[C@@H]1CO`, the “activity change, negative = cytotoxicity” value rises from 1.04% to 7.4%.

Compared with `Cc1ccc(NC(=S)NCc2ccc(Cl)cc2)c(OC(F)F)c1`, `O=C(COc1ccc2c(c1)CCC2)NCc1ccccc1` is lower in “activity change, negative = cytotoxicity” value: 4.18% for the first, -1.39% for the second.

First: O=C(Oc1ccc2c3c(c(=O)oc2c1)CCCC3)c1ccco1
Second: COc1ccc(C2CC(c3cccs3)=NN2C(=O)c2ccco2)cc1OC (stereo unspecified)
The “activity change, negative = cytotoxicity” value of the first is higher: 4.37% for the first, 3.51% for the second.

First: O=C(NC(=S)NCC1COc2ccccc2O1)c1ccccc1 (stereo unspecified)
Second: O=C(CN(c1ccc(F)cc1)S(=O)(=O)c1ccccc1)NC1CC2CCC1C2 (stereo unspecified)
The “activity change, negative = cytotoxicity” value of the first is higher: 4.62% for the first, -1.43% for the second.

With `C[C@@H]1CN([C@H](C)CO)C(=O)c2cc(NS(=O)(=O)c3cn(C)cn3)ccc2O[C@@H](C)CCCCO[C@H]1CN(C)C` the “activity change, negative = cytotoxicity” value was 7.15%.

With `COc1ccc(CN(C)C[C@@H]2Oc3ccc(NS(C)(=O)=O)cc3CC(=O)N([C@H](C)CO)C[C@H]2C)cc1` the “activity change, negative = cytotoxicity” value was 4.28% [at 23.5 µM].
